Experimental data published in the supplement of paper PMC10338343.
± gives the standard deviation.

How the values were obtained:
[1] = tested on: MILI (PIWIL2) piRISC loaded with L1MC piRNA (26 nt); assay: pre-steady-state target cleavage rate (min^-1); guide: L1MC piRNA 5'p-UAACUAAAUACUAUGCAAGCUGUAGG; higher = faster piRNA-guided slicing of the target
Summary of the method: (§1)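 The method was Cleave-'n-Seq, in which uncleaved targets from a transcribed, DNA-blocked target RNA library were sequenced after exposure to active affinity-purified piRISC carrying one synthetic guide, with or without GTSF1 partner protein. Reactions contained 0.1 nM library, 1 nM piRISC and, where present, 500 nM GTSF1 in HEPES–potassium acetate buffer at 33 °C for 0–8 or 0–960 min. Reads were normalised to depth and to weakly complementary targets, three trials were pooled, and k3 was capped at 0.0001 min^-1. The pre-steady-state cleavage rate came from a burst-and-steady-state fit.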

[2] = tested on: EfPiwi piRISC loaded with L1MC piRNA (26 nt); assay: pre-steady-state target cleavage rate (min^-1); auxiliary factor: 500 nM Ephydatia muelleri Gtsf1; guide: L1MC piRNA 5'p-UAACUAAAUACUAUGCAAGCUGUAGG; MIWI and MILI are mouse PIWI proteins and EfPiwi is from a freshwater sponge; tags in brackets are library labels; higher = faster piRNA-guided slicing of the target
Summary of the method: as §1

[3] = auxiliary factor: 500 nM mouse GTSF1

Row | Sequence | pre-steady-state target cleavage rate [1, 3] | pre-steady-state target cleavage rate [2] | pre-steady-state target cleavage rate ([1]; auxiliary factor: none (no GTSF1))
1 | UCCUCCUACAGCUUGCAUUAGUAUUUAGUUA | 0.0229 ± 0.0088 | 0.00479 ± 0.0038 | 
2 | UCCUGCUACAGCUUGCAUAGUAUAAUCAAA | 0.0335 ± 0.013 | 0.00391 ± 0.0037 | 
3 | UCCUCCUACAGCUUGCAAAGAAUUUAGUUA | 0.0165 ± 0.0051 | 0.0033 ± 0.0027 | 
4 | UCCUGGAUCAGCUUGCAUAGUAUUUAGUCUA | 0.0918 ± 0.025 | 0.00289 ± 0.0027 | 
5 | UCCUGCUACAGCUAGCAUAGUAUUUAGUAA | 0.212 ± 0.019 | 0.00623 ± 0.002 | 
6 | UCCUCCUACAGCAUGCAUAGUAUUUAGAAA | 0.211 ± 0.03 | 0.00473 ± 0.002 | 
7 | UCCUGGAACAGCUUGCAUAGUAAUUAGAAA | 0.0609 ± 0.018 | 0.00338 ± 0.0026 | 
8 | UCCUGGAUGUCCUUGCAUAGUAUUUAGUCA | 0.0898 ± 0.017 | 0.00415 ± 0.004 | 
9 | UCCUGGAAGUGCUUGCAUAGUAUUUAGUAA | 0.136 ± 0.022 | 0.00343 ± 0.0027 | 
10 | UCCUGCUACAGCUUGCAUAGAAUAUAGUUA | 0.0873 ± 0.021 | 0.00332 ± 0.0022 | 
11 | UCCUCCAUCAGCUUGCAUAGUAUUUACAAA | 0.0667 ± 0.017 | 0.00282 ± 0.0024 | 
12 | UCCUGGAUCAGCUUGCAUACUAUUAAGUUA | 0.0204 ± 0.0077 | 0.00253 ± 0.0023 | 
13 | UCCUGCAACAGCUUGCAUAGUAUUUUGUUA | 0.179 ± 0.023 | 0.00469 ± 0.0013 | 
14 | UCCUGGUACAGCUUGCAUAGUAAUUAGAUA |  | 0.00477 ± 0.0031 | 0.00338 ± 0.0033
15 | UCCUGCUACAGCUUGCGAUAGUAUUUAGUUA | 0.0073 ± 0.0045 | 0.00987 ± 0.0026 | 
16 | UCCUGGAUCAGCUUGCAUAGUAUUUAUUA | 0.044 ± 0.011 | 0.0033 ± 0.0024 | 
17 | UCCUGCUACAGCUUGGAUACUAUUUAGUUA | 0.0884 ± 0.018 | 0.00633 ± 0.0024 | 
18 | UCCUCCUACAGCUUGCAAAGUAUUUUGUUA | 0.0808 ± 0.011 | 0.00453 ± 0.0028 | 
19 | UCCUGGUACUGCUUGCAUAGUAUAUAGUUA | 0.168 ± 0.044 | 0.01 ± 0.0048 | 
20 | UCCUCCUACAGCUUGCAUAGUAUUUAUUA | 0.0949 ± 0.023 | 0.00539 ± 0.0031 | 
21 | UCCUCCUACAGCUUGCAUAGUAAUUAGAUA | 0.179 ± 0.046 | 0.00553 ± 0.0026 | 
22 | UCCUGGUACAGCUUGCAAAGUAUUUUGUUA | 0.0563 ± 0.014 | 0.00296 ± 0.0029 | 
23 | UCCUGGAACACCUUGCAUAGUAUUAAGUUA | 0.189 ± 0.034 | 0.00303 ± 0.0027 | 
24 | UCCUGGAACAGCUUGCAUAGUAAAUAGAAA | 0.0493 ± 0.016 | 0.00337 ± 0.0028 | 
25 | UCCUCCUACUGCUUGCAUAGUAUUUAGAAA | 0.0658 ± 0.017 | 0.00462 ± 0.0021 | 
26 | UCCUCCUAGAGCUUGCAUAGUAUUAAGUUA | 0.279 ± 0.035 | 0.00604 ± 0.0026 | 
27 | UCCUGGAACAGCUUGCAUAGUAUUAAGAAA | 0.154 ± 0.045 | 0.00313 ± 0.0019 | 
28 | UCCUCCUACAGCUAGCAUAGUAUUUACUUA | 0.15 ± 0.022 | 0.00296 ± 0.0027 | 
29 | UCCUCCUACAGCUUGGAUAGUAUUUAGAAA | 0.0815 ± 0.017 | 0.00325 ± 0.0015 | 
30 | UCCUCCUUGUGCUUGCAUAGUAUUUAGAAA | 0.0325 ± 0.0085 | 0.00387 ± 0.0022 | 
